Compounds without any hit were thinned out: in the full panel of roughly 79,000, 15% have a hit. Values without a mark were called inactive. The source made the active and inactive calls. Rule as the data show it: active = growth inhibition above about 70%; inactive = the rest.
What was measured:
[1] = NCI Yeast Anticancer Drug Screen. Data for the rad50 strain (AID 155);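 also: 0% = growth of vehicle-only cultures of the same strain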; details: S. cerevisiae rad50 strain growth inhibition, hits give high values
How it was run: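 Relative growth inhibition (compound vs vehicle) was measured in yeast with a defined repair-gene alteration.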

[2] = NCI Yeast Anticancer Drug Screen. Data for the mec2-1 strain (AID 157); details: S. cerevisiae mec2-1 strain, hits give high values
How it was run: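 Test agents were screened against the mec2-1 yeast strain, with defined DNA repair or cell cycle alteration. Growth was scored as inhibition against vehicle-only controls.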

[3] = NCI Yeast Anticancer Drug Screen. Data for the sgs1 mgt1 strain (AID 161);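 also: 0% = growth of cultures given vehicle only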; details: S. cerevisiae sgs1 mgt1 strain, hits give high values
How it was run: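 Read-out: growth inhibition vs vehicle controls. Cells: mutant yeast strain deficient in DNA damage repair.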

[4] = NCI Yeast Anticancer Drug Screen. Data for the cln2 rad14 strain (AID 165);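 also: 0% = growth equal to vehicle treated cultures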; details: S. cerevisiae cln2 rad14 strain, hits give high values
How it was run: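 Growth of compound-exposed yeast (cln2 rad14 genotype) measured and expressed as inhibition relative to vehicle.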

[5] = NCI Yeast Anticancer Drug Screen. Data for the bub3 strain (AID 167); details: S. cerevisiae bub3 mutant strain, hits give high values
How it was run: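 Screening used yeast with an engineered genetic alteration affecting cell cycle control. Compound-exposed cultures were compared with vehicle cultures, and reduced growth was taken as inhibition.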

[6] = NCI Yeast Anticancer Drug Screen. Data for the mlh1 rad18 strain (AID 175); details: S. cerevisiae mlh1 rad18 strain growth inhibition, hits give high values
How it was run: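 In this whole-cell yeast screen, a strain with altered DNA damage repair is challenged with compound, and its growth is measured against matched vehicle-treated controls.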

[7] = at 5.0 µM (retest, dose inferred, filed as 0.5)
[8] = at 50.0 µM (retest, dose inferred, filed as 5.0)

| Compound | growth inhibition [1, 7] | growth inhibition [1, 8] | growth inhibition ([1]; at 50.0 µM) | growth inhibition [2, 7] | growth inhibition [2, 8] | growth inhibition ([2]; at 50.0 µM) | growth inhibition [3, 7] | growth inhibition [3, 8] | growth inhibition ([3]; at 50.0 µM) | growth inhibition [4, 7] | growth inhibition [4, 8] | growth inhibition ([4]; at 50.0 µM) | growth inhibition [5, 7] | growth inhibition [5, 8] | growth inhibition ([5]; at 50.0 µM) | growth inhibition [6, 7] | growth inhibition [6, 8] | growth inhibition ([6]; at 50.0 µM) |
| --- | --- | --- | --- | --- | --- | --- | --- | --- | --- | --- | --- | --- | --- | --- | --- | --- | --- | --- |
| N#CSc1ccc(Nc2ccc(SC#N)cc2)cc1 | 98% (active) | 98% (active) | 98.4% (active) | 99% (active) | 99% (active) | 97.6% (active) | 99% (active) | 99% (active) | 98.4% (active) | 99% (active) | 98% (active) | 97.7% (active) | 98% (active) | 97% (active) | 98.2% (active) | 99% (active) | 94% (active) | 97.8% (active) |
| CC(C)C1=CC2=CC(=O)C3C(C)(C)CCCC3(C)C2=C(O)C1=O (stereo not given) | 90% (active) | 88% (active) | 87.8% (active) | 99% (active) | 94% (active) | 89.8% (active) | 98% (active) | 94% (active) | 90% (active) | 24% | 86% (active) | 85.5% (active) | 49% | 93% (active) | 87.4% (active) | 96% (active) | 90% (active) | 87.5% (active) |
| Oc1ccc(O)c(C2CCCCC2)c1 | 30% | 94% (active) | 96.7% (active) | 62% | 99% (active) | 89.7% (active) | 46% | 99% (active) | 78.2% (active) | 46% | 94% (active) | 50.4% | 51% | 99% (active) | 89% (active) | 83% (active) | 99% (active) | 94.8% (active) |
| Cc1nc2[nH]cc(C)c2c(=O)[nH]1 | 6% | -11% | -24.8% | -4% | -14% | -2.25% | -1% | -7% | 4.1% | -11% | -4% | 35.1% | 2% | -15% | 4.6% | -10% | -14% | -8.2% |
| O=[N+]([O-])c1ccc(CO)o1 | 10% | 68% | 93.1% (active) | 0% | 10% | 38.8% | 2% | 14% | 76.4% (active) | 3% | -2% | 29.1% | 0% | 1% | 26.7% | 6% | 33% | 84.5% (active) |
| COc1cccc2c1C(=O)c1c(O)c(CCl)cc(O)c1C2=O | 44% | 97% (active) | 94% (active) | 23% | 91% (active) | 76.5% (active) | 47% | 96% (active) | 95.2% (active) | 17% | 96% (active) | 91.5% (active) | 3% | 49% | 21.8% | 35% | 97% (active) | 94.6% (active) |
| C[C@]12CC[C@H](O)CC1=CC[C@@H]1C2CC[C@]2(C)C(=O)N(N)C(=O)CC12 (stereo not given in full) | 7% | 92% (active) | 83.7% (active) | -24% | 91% (active) | 88.3% (active) | 16% | 93% (active) | 87.8% (active) | 2% | 92% (active) | 88.4% (active) | 16% | 93% (active) | 86.7% (active) | -11% | 91% (active) | 84.4% (active) |
| Cc1cccc2c1C1c3c(C)cccc3C(O)CC1CC2O (stereo not given) | 15% | 3% | 36.5% | -6% | -4% | 23.1% | -2% | 45% | 42.4% | -18% | -1% | 30.1% | -10% | 4% | 33.5% | 1% | 28% | 39.8% |
| O=c1sc(=S)[nH]c2ccccc12 | -3% | 10% | 76.8% (active) | 6% | 43% | 69.1% | 3% | 41% | 78.9% (active) | -4% | 3% | 71.5% (active) | -1% | 7% | 67.5% | 16% | 31% | 72.2% (active) |
| CN(C)c1nc(N(C)C)sc(=O)n1 | 0% | 91% (active) | 85% (active) | -4% | 28% | 25.8% | 2% | 78% (active) | 69% | 8% | 26% | 1.5% | -10% | 37% | -3.6% | 9% | 86% (active) | 76.3% (active) |
